Assay [1] has as its target T1, Aurora kinase A (Homo sapiens) (UniProt O14965).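 Note: values are mean percent inhibition.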
T1 sequence (whole entry): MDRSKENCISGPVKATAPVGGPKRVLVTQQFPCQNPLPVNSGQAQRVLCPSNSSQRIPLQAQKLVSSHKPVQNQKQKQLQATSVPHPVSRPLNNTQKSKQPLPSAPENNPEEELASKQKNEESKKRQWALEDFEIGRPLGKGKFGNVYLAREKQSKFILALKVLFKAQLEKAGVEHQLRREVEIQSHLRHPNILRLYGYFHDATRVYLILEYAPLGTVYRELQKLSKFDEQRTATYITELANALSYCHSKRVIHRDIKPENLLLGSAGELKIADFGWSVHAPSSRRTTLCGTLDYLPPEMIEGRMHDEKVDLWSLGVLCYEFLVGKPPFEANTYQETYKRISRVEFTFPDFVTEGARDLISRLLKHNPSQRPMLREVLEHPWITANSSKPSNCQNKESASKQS
To be noted: at 1 µM.

Assay [2] deals with Aurora kinase B (Homo sapiens) (UniProt Q96GD4). To be noted: at 0.1 µM.
Assay [3] has the same target. To be noted: at 1 µM.
Assay [4] deals with T2, Aurora kinase C (Homo sapiens) (UniProt Q9UQB9).
T2 sequence (whole entry): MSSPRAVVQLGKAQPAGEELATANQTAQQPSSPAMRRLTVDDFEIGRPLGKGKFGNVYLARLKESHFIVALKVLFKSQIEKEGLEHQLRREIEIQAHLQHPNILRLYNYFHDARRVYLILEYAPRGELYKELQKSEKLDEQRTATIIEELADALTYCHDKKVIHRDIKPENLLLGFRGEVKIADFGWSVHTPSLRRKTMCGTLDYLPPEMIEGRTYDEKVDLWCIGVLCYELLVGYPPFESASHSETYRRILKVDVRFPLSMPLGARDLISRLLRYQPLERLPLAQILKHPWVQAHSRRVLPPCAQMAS
As to conditions: at 0.1 µM.

Assay [5] addresses T2, Aurora kinase C (Homo sapiens). As to conditions: at 1 µM.
Assay [6] concerns the target Serine/threonine-protein kinase 10 (Homo sapiens) (UniProt O94804). To be noted: at 0.1 µM.
Assay [7] shares this target. To be noted: at 1 µM.
The target in assay [8] is T3, Mitogen-activated protein kinase kinase kinase kinase 2 (Homo sapiens) (UniProt Q12851).
T3 sequence (whole entry): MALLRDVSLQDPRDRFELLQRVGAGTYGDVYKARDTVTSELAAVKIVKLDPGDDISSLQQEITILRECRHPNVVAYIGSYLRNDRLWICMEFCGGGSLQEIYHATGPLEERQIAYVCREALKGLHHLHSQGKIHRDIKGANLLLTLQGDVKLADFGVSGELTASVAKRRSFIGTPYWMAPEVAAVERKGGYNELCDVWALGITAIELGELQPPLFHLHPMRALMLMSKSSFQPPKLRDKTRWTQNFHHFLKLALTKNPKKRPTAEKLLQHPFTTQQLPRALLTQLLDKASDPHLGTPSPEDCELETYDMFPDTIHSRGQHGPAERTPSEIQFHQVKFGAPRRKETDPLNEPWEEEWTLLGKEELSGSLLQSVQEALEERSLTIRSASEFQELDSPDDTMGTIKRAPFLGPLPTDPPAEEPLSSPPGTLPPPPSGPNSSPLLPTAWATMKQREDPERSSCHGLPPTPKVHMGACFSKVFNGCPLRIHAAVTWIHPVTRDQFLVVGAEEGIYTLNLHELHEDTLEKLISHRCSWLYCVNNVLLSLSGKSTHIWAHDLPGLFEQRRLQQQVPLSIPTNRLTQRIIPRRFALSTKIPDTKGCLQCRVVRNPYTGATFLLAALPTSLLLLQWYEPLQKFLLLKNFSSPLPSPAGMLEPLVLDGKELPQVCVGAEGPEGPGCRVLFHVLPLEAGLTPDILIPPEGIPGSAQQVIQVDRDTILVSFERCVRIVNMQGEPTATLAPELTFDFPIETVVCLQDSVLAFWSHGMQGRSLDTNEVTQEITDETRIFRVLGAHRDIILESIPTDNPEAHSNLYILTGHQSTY
As to conditions: at 0.1 µM.

Assay [9] has as its target T3, Mitogen-activated protein kinase kinase kinase kinase 2 (Homo sapiens). As to conditions: at 1 µM.
Assay [10] concerns the target Mitogen-activated protein kinase kinase kinase kinase 4 (Homo sapiens) (UniProt O95819). As to conditions: at 0.1 µM.
The target is the same in assay [11]. As to conditions: at 1 µM.
Assay [12] deals with Dual specificity mitogen-activated protein kinase kinase 1 (Homo sapiens) (UniProt Q02750). To be noted: at 0.1 µM.
Assay [13] shares this target. To be noted: at 1 µM.
Assay [14] addresses Misshapen-like kinase 1 (Homo sapiens) (UniProt Q8N4C8). As to conditions: at 0.1 µM.
Assay [15] shares this target. As to conditions: at 1 µM.
In assay [16] the target is T4, Serine/threonine-protein kinase 4 (Homo sapiens) (UniProt Q13043).
T4 sequence (whole entry): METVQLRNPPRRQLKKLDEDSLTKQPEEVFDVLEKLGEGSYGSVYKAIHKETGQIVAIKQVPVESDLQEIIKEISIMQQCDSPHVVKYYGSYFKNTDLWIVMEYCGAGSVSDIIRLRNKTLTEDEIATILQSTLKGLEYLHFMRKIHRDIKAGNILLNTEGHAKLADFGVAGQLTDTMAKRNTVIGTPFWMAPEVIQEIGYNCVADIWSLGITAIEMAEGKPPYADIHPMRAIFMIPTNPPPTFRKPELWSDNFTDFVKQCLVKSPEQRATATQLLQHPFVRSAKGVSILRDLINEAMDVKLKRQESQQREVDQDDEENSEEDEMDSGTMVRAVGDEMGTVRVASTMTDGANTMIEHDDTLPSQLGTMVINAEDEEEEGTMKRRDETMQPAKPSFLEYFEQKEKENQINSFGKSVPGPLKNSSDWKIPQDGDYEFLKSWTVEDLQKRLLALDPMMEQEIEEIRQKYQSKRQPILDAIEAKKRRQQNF
As to conditions: at 0.1 µM.

In assay [17] the target is T4, Serine/threonine-protein kinase 4 (Homo sapiens). To be noted: at 1 µM.
The target in assay [18] is T5, Serine/threonine-protein kinase 3 (Homo sapiens) (UniProt Q13188).
T5 sequence (whole entry): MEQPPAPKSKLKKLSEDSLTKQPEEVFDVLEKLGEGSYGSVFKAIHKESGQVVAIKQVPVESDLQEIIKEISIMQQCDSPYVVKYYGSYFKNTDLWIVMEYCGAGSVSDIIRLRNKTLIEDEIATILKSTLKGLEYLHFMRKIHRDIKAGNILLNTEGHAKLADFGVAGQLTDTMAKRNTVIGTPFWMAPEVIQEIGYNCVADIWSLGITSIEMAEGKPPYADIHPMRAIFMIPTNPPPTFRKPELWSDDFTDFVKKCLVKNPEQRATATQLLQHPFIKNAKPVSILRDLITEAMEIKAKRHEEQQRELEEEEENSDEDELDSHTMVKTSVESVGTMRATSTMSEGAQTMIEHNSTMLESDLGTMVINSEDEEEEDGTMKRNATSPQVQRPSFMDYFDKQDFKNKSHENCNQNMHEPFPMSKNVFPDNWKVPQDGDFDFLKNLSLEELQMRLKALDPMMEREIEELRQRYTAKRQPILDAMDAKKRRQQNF
To be noted: at 0.1 µM.

For assay [19], the target named is T5, Serine/threonine-protein kinase 3 (Homo sapiens). To be noted: at 1 µM.
For assay [20], the target named is Serine/threonine-protein kinase 26 (Homo sapiens) (UniProt Q9P289). As to conditions: at 0.1 µM.

Among the data in ChEMBL document CHEMBL1961873, “Compounds: GSK PKIS; Assays: Nanosyn kinase panel” (2012) are inhibition values, retold here.

SMILES strings stand for the structures.

Chain of Serine/threonine-protein kinase 26 (Homo sapiens) (Q9P289 2-416 limits assumed): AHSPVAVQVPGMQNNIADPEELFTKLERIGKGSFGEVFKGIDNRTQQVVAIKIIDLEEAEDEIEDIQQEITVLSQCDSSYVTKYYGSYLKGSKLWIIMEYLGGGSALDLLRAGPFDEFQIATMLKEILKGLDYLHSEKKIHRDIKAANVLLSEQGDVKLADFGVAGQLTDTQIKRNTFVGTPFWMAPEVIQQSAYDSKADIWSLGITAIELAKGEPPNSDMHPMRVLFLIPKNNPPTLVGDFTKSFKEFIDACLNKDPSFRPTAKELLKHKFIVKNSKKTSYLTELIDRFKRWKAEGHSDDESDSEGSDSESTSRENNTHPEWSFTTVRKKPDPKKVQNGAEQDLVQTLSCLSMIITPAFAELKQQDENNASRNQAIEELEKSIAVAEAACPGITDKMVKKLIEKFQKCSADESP
Chain of Serine/threonine-protein kinase 10 (Homo sapiens) (O94804 whole entry, looked up): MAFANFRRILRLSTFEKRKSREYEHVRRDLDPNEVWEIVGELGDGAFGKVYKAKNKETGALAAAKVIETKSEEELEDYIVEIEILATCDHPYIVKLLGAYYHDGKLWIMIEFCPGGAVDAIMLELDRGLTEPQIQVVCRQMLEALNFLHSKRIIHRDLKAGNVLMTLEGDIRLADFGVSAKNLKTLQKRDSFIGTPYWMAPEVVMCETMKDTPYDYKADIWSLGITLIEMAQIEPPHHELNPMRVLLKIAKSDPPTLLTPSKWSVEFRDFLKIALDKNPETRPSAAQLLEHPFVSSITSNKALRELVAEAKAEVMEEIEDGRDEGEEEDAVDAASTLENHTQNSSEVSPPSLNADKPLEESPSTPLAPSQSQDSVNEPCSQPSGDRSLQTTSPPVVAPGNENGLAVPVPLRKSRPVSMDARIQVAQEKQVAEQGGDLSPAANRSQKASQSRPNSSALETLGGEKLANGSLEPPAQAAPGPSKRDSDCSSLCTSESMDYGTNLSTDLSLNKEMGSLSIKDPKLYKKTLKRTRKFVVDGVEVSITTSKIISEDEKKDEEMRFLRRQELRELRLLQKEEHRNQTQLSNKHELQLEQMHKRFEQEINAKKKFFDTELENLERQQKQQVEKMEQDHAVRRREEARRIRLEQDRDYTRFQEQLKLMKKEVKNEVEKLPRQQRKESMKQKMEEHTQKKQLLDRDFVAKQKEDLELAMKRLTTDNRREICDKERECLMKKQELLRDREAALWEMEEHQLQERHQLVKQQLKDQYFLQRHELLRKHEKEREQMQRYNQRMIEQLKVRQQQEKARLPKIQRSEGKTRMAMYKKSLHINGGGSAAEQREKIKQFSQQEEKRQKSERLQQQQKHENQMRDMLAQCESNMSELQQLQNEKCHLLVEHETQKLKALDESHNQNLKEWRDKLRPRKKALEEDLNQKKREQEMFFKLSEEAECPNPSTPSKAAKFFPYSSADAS
Chain of Dual specificity mitogen-activated protein kinase kinase 1 (Homo sapiens) (Q02750 whole entry): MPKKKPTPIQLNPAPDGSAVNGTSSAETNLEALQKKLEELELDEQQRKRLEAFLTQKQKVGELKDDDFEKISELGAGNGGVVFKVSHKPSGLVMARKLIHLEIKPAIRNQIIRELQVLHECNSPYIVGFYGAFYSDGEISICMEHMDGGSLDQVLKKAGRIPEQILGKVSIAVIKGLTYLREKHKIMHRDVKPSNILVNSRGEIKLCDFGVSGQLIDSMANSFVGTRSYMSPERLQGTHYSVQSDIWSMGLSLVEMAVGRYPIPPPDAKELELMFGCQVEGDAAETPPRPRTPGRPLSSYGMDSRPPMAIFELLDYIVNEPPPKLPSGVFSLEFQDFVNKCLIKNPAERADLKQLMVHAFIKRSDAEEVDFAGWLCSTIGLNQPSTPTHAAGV
Chain of Misshapen-like kinase 1 (Homo sapiens) (Q8N4C8 whole entry, looked up): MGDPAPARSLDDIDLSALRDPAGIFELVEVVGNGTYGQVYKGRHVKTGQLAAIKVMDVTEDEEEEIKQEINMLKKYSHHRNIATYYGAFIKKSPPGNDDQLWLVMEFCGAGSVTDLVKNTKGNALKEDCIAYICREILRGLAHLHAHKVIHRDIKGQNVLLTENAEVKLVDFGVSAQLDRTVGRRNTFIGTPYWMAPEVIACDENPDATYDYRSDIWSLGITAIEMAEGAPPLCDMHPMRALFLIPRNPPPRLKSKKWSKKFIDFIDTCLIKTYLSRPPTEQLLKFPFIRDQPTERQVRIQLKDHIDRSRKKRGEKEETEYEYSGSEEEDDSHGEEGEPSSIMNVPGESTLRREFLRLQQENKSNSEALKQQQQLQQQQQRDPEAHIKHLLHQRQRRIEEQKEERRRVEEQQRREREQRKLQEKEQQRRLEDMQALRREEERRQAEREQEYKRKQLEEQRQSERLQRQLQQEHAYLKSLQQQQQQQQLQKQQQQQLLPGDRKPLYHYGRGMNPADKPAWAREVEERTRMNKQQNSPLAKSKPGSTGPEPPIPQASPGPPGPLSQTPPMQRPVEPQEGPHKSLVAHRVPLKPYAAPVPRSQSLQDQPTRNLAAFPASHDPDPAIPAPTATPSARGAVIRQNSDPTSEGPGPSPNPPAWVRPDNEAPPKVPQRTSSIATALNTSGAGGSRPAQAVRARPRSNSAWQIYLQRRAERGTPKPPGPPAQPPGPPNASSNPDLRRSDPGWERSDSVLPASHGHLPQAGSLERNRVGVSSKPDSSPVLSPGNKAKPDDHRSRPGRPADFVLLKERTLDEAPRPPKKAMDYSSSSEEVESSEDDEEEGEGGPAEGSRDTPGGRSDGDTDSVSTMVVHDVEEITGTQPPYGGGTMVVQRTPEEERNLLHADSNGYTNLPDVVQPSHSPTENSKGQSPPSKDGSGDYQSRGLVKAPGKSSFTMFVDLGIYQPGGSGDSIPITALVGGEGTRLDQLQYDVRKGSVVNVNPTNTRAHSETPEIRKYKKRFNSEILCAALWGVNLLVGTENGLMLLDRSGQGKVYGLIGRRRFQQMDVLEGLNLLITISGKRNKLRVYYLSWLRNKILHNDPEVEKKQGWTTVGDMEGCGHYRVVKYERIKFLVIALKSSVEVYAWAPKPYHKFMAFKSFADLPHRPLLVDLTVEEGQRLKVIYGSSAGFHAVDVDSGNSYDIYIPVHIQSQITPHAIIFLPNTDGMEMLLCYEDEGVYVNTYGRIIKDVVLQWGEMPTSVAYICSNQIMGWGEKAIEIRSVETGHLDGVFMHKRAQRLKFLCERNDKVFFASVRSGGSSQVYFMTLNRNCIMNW
Chain of Aurora kinase B (Homo sapiens) (Q96GD4 whole entry): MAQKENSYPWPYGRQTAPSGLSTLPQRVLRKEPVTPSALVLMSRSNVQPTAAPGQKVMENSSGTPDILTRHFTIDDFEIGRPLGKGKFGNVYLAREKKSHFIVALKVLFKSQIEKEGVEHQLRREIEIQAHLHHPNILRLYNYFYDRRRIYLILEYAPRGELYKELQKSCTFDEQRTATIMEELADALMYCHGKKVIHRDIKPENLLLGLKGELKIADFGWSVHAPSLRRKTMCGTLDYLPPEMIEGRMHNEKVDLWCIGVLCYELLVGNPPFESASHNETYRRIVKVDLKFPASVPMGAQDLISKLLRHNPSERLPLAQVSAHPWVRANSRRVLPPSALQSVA
Chain of Mitogen-activated protein kinase kinase kinase kinase 4 (Homo sapiens) (O95819 2-1239 limits assumed): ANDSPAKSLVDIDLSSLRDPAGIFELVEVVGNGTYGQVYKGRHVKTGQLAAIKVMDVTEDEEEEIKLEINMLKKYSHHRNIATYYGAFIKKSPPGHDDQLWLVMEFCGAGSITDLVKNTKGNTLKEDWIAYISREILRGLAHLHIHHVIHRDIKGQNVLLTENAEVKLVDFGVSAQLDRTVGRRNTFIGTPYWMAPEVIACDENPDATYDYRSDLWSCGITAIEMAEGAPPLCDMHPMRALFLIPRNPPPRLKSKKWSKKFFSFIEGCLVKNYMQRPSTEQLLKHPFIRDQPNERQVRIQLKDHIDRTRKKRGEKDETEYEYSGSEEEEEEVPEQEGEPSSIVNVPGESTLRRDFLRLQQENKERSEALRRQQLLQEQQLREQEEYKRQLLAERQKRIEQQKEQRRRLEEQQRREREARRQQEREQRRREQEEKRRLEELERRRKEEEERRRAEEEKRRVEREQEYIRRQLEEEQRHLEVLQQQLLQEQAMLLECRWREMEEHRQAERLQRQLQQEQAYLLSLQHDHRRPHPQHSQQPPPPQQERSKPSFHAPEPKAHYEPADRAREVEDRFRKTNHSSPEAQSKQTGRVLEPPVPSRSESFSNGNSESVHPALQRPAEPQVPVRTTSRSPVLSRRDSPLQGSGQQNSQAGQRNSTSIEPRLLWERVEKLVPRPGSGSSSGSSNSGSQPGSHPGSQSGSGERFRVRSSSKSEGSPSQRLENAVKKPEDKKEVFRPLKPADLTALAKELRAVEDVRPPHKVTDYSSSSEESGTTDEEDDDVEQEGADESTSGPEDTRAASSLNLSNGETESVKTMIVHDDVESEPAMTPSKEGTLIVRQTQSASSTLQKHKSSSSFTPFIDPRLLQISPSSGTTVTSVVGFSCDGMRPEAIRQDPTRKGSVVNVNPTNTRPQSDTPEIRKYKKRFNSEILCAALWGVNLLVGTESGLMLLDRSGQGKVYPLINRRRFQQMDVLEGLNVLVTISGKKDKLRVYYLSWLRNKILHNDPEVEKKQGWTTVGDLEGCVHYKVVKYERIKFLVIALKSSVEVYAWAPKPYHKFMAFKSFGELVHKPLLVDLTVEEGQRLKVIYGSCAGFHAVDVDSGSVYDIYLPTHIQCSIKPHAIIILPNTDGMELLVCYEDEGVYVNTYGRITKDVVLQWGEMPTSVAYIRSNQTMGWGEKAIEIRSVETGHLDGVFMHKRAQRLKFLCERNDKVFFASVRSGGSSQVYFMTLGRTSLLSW

By inhibition is commonly meant the relative decrease from the control value, in per cent. For `COc1ccc(-c2nn3ncccc3c2-c2ccnc(Nc3ccc(F)c(F)c3)n2)cc1`, the inhibition turned out to be 28.5% in [1]; 4.36% in assay [2]; 14.3% in assay [3]; 1.75% in assay [4]; 6.44% in assay [5]; 7.15% in assay [6]. Also, the inhibition was 23.5% in assay [7]; 2.1% in [8]; 1.49% in [9]; 8.56% in [10]; 16.4% in assay [11]; 6.07% in [12]. The inhibition turned out to be 3.87% in [13]; 9.98% in [14]; 13.8% in assay [15]; 6.88% in [16]; 11.6% in assay [17]; 5.53% in assay [18]. The inhibition in [19] is 10.2%; in assay [20] it was -0.41%.

As for `O=C1Nc2ccccc2/C1=C1\CCc2cc(O)ccc21`, the inhibition in assay [1] is 70.9%; in assay [2] it was 44.8%; in assay [3], 80.5%; in assay [4], 53.7%; in [5], 93.4%; in assay [6], 6.67%. In addition, the inhibition worked out at 16.1% in [7]; 12.1% in assay [8]; 52.6% in assay [9]; 23.3% in assay [10]; 66.8% in assay [11]; 7.68% in assay [12]. Besides, the inhibition amounted to 9.97% in assay [13]; 17.6% in [14]; 58.9% in assay [15]; 20.8% in [16]; 58.5% in assay [17]; 15.1% in assay [18]. Moreover, the results for the inhibition in assay [19] and in assay [20] were 52.4% and -4.52%, respectively.

On to `COc1ccccc1-c1cc(/C=C2\C(=O)Nc3ncc(Br)cc32)cc(Br)c1O`, for which the inhibition in [1] was found to be 93%; in assay [2], 12.4%; in [3] it was 57.2%; in assay [4], 7.31%; in [5] it was 87.5%; in [6], 5.49%. In addition, the inhibition in assay [7] came out at 5.99%; in [8], 0.42%; in assay [9], 5.34%; in assay [10], 5.7%; in assay [11], 14%; in [12] it was 6.54%. Also, the inhibition turned out to be 5.7% in [13]; 5.71% in assay [14]; 13.3% in assay [15]; 6.41% in assay [16]; 8.19% in assay [17]; 7.78% in [18]. The inhibition in assay [19] came out at 8.09%; in assay [20] it was 2.55%.

On to `Cc1cc(O)cc(C)c1/C=C/c1cncc(C(=O)OC(C)(C)C)c1`, for which the inhibition was 14.9% in assay [1]; 3.41% in assay [2]; 6.42% in [3]; 0.94% in [4]; -1.91% in [5]; 5.45% in assay [6]. For the same molecule, the inhibition in assay [7] was 17.5%; in [8], 2.5%; in [9], 7.97%; in assay [10] it was 7.27%; in [11], 15.2%; in assay [12], 4.02%. Moreover, the inhibition was found to be 3.99% in assay [13]; 6.01% in [14]; 9.55% in assay [15]; 3.56% in [16]; 8.26% in assay [17]; 2.81% in assay [18]. Besides, the inhibition in assay [19] worked out at 6.28%; in assay [20], 0.35%.

For the molecule `CN(C)CCNC(=O)Nc1ccc(N(C)c2ccnc(Nc3ccc(CS(C)(=O)=O)cc3)n2)cc1`, the inhibition worked out at 79% in assay [1]; 21.6% in [2]; 69.1% in [3]; 21.9% in assay [4]; 94.5% in [5]; 7.91% in assay [6]. The inhibition is 36.7% in [7]; 0.59% in assay [8]; 2.02% in assay [9]; 4.07% in assay [10]; 14.6% in [11]; 4.9% in [12]. Also, the inhibition in assay [13] amounted to 4.12%; in assay [14] it was 5.87%; in [15], 10.1%; in [16], 6.4%; in [17] it was 11.4%; in [18] it was 6.63%. In addition, the values for the inhibition in assay [19] and in assay [20] were 6.98% and -0.89%, respectively.

As to `NS(=O)(=O)c1ccc(N/N=C2\C(=O)Nc3cccc(CCc4ccncc4)c32)cc1`, the inhibition in assay [1] was 20.6%; in assay [2], 3.64%; in [3], 7.9%; in [4] it was 5%; in assay [5], 8.21%; in assay [6], -0.95%. For the same molecule, the inhibition amounted to 0.03% in assay [7]; 1.75% in assay [8]; 3.46% in assay [9]; 4.39% in [10]; 16.9% in assay [11]; 1.96% in [12]. In addition, the inhibition in [13] worked out at 3.3%; in assay [14], 4%; in assay [15], 10.8%; in [16], 31.3%; in assay [17], 48.9%; in [18] it was 20.1%. Further, the inhibition in assay [19] was determined as 29.8%; in assay [20], 10.5%.
